Laboratory results: PubChem BioAssay (EPA / NIEHS)
Records with an inconclusive call do not appear. Calls of active or inactive are those of the source. How the source made its calls: active means hit-call score of the fitted dose curve at least 0.9, where 1 is the maximum; inconclusive means response in the unintended direction; inactive means score below 0.9.

Target: Estrogen-related receptor gamma (Homo sapiens) (UniProt P62508)
Experiment: ATG_ERRg_TRANS: Attagene TRANS-FACTORIAL HepG2 Assay for human Estrogen-Related Receptor gamma (ERRg) (AID 2282977);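 further: hits increase reporter signal over DMSO so potencies reflect activators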
Conditions: HepG2 Attagene TRANS reporter, ERRg transactivation
Protocol: ATG_TRANS is a cell-based, multiplexed-readout assay that uses HepG2, a human liver cell line, with measurements taken at 24 hours after chemical dosing in a 24-well plate.ATG_ERRg_TRANS is one of 30 assay component(s) measured or calculated from the ATG_TRANS assay. It is designed to make measurements of mRNA induction, a form of inducible reporter, as detected with fluorescence intensity signals by Reverse transcription polymerase chain reaction (RT-PCR) and Capillary electrophoresis technology.Data from the assay component ATG_ERRg_TRANS was analyzed into 1 assay endpoint. This assay endpoint, ATG_ERRg_TRANS, was analyzed in the positive analysis fitting direction relative to DMSO as the negative control and baseline of activity. Using a type of inducible reporter, measures of mRNA for gain-of-signal activity can be used to understand the reporter gene at the transcription factor-level as they relate to the gene ESRRG. Furthermore, this assay endpoint can be referred to as a primary readout, because this assay has produced multiple assay endpoints where this one serves a reporter gene function. To generalize the intended target to other relatable targets, this assay endpoint is annotated to the nuclear receptor intended target family, where the subfamily is steroidal.
Human liver HepG2 cells are transiently transfected with multiple reporter transcription units (MRTUs) in 6-well plates using FuGene 6 reagent (Roche; 3 ml FuGene/1 mg DNA). The MRTU constructs are regulated by a cis-regulating element (promoter). […] A major difference between the CIS and TRANS system is that in CIS activities of endogenous TFs are measured, whereas the TRANS assay evaluates changes in activities of exogenous, chimeric NR-Gal4 proteins. […] At the end of 24 hour incubation, total RNA was isolated using TriZol reagent (Invitrogen). The isolated RNA is then reverse-transcribed using oligo(dT) primer and Mo-MLV reverse transcriptase (Invitrogen) with DNAse I (Ambion) treatment for 30 min. The one-tenth of the produced cDNA was amplified by PCR using Taq DNA polymerase (Invitrogen) and two reporter sequence-specific primers. The PCR products were fluorescently labeled by primer extension with 6-arboxyfluorescein (6-FAM) 5'-labeled reporter sequence-specific primer (2 min at 95 C, 20 s at 68 C and 10 min at 72 C) and these products were digested with 5U of HpaI (New England Biolabs) for 2h at 37 C. The fragments were purified using Qiaquick PCR columns (Qiagen), analyzed on an ABI 3130xL genetic analyzer (Applied Biosystems) with peak positions identified by using a set of X-rhodamine (ROX)-labeled MapMarker1000 molecular weight standards (BioVentures). The raw capillary electrophoresis data was processed using Attagraph software (Attagene).

Chain of Estrogen-related receptor gamma (Homo sapiens) (P62508 whole entry, looked up): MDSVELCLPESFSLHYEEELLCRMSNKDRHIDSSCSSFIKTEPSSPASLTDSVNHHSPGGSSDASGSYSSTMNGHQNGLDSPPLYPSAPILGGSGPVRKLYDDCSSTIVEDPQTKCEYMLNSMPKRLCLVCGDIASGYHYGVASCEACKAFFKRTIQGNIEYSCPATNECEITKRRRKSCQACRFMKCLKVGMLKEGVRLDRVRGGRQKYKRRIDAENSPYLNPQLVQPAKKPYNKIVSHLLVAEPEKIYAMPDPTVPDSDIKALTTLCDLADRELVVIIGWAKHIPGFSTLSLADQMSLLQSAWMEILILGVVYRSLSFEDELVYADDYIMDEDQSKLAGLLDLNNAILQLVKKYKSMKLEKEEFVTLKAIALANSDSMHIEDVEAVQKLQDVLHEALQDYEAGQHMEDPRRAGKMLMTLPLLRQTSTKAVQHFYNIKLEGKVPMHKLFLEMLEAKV

outcome, inactive:
CC(=O)S[C@H](C(=O)N[C@H]1Cc2ccccc2[C@H]2CCC[C@@H](C(=O)O)N2C1=O)C(C)C
CC(COCC(C)OC(=O)c1ccccc1)OC(=O)c1ccccc1 (centres undefined)
CCCCCCCCCC[N+](C)(C)[O-]
Cc1ccc(-c2cc(C(F)(F)F)nn2-c2ccc(S(N)(=O)=O)cc2)cc1
CCCCOC(=O)CCCCC(=O)OCCCC
Cc1cc(SC2=C(O)C[C@@](CCc3ccc(N)cc3)(C(C)C)OC2=O)c(C(C)(C)C)cc1CO
CCCC(=O)O
O=[Si]=O
O=C(N[C@@H](c1ccccc1)[C@@H]1CCCCN1)c1cccc(C(F)(F)F)c1Cl
O=C(O)CN(CC(=O)O)CC(=O)O
NC=O
Cc1ccc(C(C)(C)C)c(O)c1
S=c1[nH]c2ccccc2s1
c1ccc2occc2c1
CC(=O)OCC(COC(C)=O)OC(C)=O
COc1ccc(C(=O)Nc2nc3ccccc3c(NCc3ccccc3)c2C#N)cc1
CCOCCOCCO
CC(=O)OC1CC(C)OC(C)O1 (centres undefined)
CC(C)(C)c1ccccc1
